# About 83,000 compounds went through this panel and 20% of them were active in at least one assay; those are over-represented in the sample as a whole.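 Step 1: grow cells in 96-well plates. Step 2: add test compound at a single concentration. Step 3: incubate 48 h. Step 4: record percent growth.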 Activity calls are given as the source filed them. Rule for the calls: active = growth percent below 10; inactive = the rest.
# Test system: MDA-MB-468 breast
# Experiment: NCI-60 one-dose screen, 48 h (100 = growth as untreated, 0 = no growth, -100 = all killed)
# Settings: 10 µM unless noted
row,Compound,growth
1,Cc1ncc(CO)c(C(=O)O)c1O,108% (inactive)
2,C=CCOC(=O)C(=O)OCC=C,104% (inactive)
3,CCOC(=O)C1CCNC(=O)C1=O (stereo not given),99.5% (inactive)
4,Fc1ccc2[nH]cc(-c3nc(-c4c[nH]c5ncccc45)cs3)c2c1,34.9% (inactive)
5,COc1ccc(-c2nnc(SCC(=O)c3ccc(Cl)cc3)o2)cc1,109% (inactive)
6,COc1cc(OC)c(NC(=O)C(Sc2nc(C)cc(C)c2C#N)c2ccccc2)cc1Cl (stereo not given),93.6% (inactive)
7,O=C(N/N=C/c1cccc(O)c1)c1ccccc1Nc1cccc(C(F)(F)F)c1,27% (inactive)
8,CCOC(=O)c1c(Cl)c2c(n1Cc1ccc(OC)cc1)-c1oncc1CCC2,101% (inactive)
9,COc1ccccc1NC1=C(Cl)C(=O)c2nc(C)ccc2C1=O,-79.7% (active)
10,CCOC(=O)c1c(C)oc2ncnc(N3CCN(C(=S)Nc4ccccc4)CC3)c12,85.2% (inactive)
11,CCOC(=O)c1c2c(n3ccc(NC(=O)CCN4CCOCC4)cc13)C(=O)c1ncccc1C2=O,49.7% (inactive)
12,COc1ccc(/C=C2\CCCC3=C2NC(C)=NC3c2ccc(OC)c(OC)c2)cc1OC (stereo not given),-10.3% (active)
13,COc1ccc(C2CC(c3ccc(OC)c(OC)c3)=NN2C(=O)c2cc(OC)c(OC)c(OC)c2)cc1 (stereo not given),-32.5% (active)
14,CC(=O)OC1CC2C(C)(C)OC3CC(=O)OCC32C2CCC3(C)C(=CCC3c3ccoc3)C12C (stereo not given),39.1% (inactive)
15,Cc1cc(Cc2ccccc2)c(O)c(Cc2ccccc2)c1,95.8% (inactive)
16,Brc1cc(-c2cc(-c3ccc4c(c3)OCCO4)[nH]n2)cs1,12% (inactive)
17,COc1cc(-c2csc(NC(=O)c3cc(F)cc(C(F)(F)F)c3)n2)cc(OC)c1OC,-1.52% (active)
18,CC1=C(O)C(=O)CC1,104% (inactive)
19,O=C(CSc1ncc(-c2ccccc2)n1-c1ccccc1)Nc1ccc(-c2nc3ccccc3s2)cc1,15.4% (inactive)
20,Cc1onc(-c2c(F)cccc2Cl)c1-c1ncc(-c2ccc(Br)cc2)o1,28.4% (inactive)

row,Compound,growth
1,NC(=Nc1ccc(N)cc1)C(N)=Nc1ccc(N)cc1,94.3% (inactive)
2,Cc1cccc(-c2nc(Nc3ccc4ncsc4c3)c3ccccc3n2)n1,72.3% (inactive)
3,COC(=O)C1=C(C(=O)ON)C2C=CC1(C(Cc1ccccc1)Nc1ccccc1)O2 (stereo not given),-45% (active)
4,O=S(=O)(NCCCNc1nccc(-c2c(-c3ccccc3)nc3occn23)n1)c1ccc(Cl)cc1,67.1% (inactive)
5,CC(C)(C)OC(=O)N1CCCN(CCNc2nccc(-c3c(-c4cccc(O)c4)nc4sccn34)n2)S1(=O)=O,97.3% (inactive)
6,O=S(=O)(NCCNc1nccc(-n2cnc3ccccc32)n1)c1ccc(Br)cc1,84% (inactive)
7,CCC1CCc2nc3sc(C(=O)Nc4cccc(C)c4)c(N)c3cc2C1 (stereo not given),44.5% (inactive)
8,O=C(CCSc1nnc2n(Cc3ccccc3)c(=O)c3c4c(sc3n12)CCCC4)N1CCN(c2ccccc2)CC1,101% (inactive)
9,COc1ccc(Nc2ncccc2C(=O)NCc2cn(Cc3cc(OC)cc(OC)c3)nn2)cc1,103% (inactive)
10,COc1ccc(CNc2c3ccccc3nc3ccccc23)cc1OC,-22.7% (active)
11,Cc1ccc(C2CC(c3cccc(Nc4ccncc4)c3)=NN2c2ccc(Cl)cc2)cc1 (stereo not given),-71% (active)
12,c1ccc2c3c([nH]c2c1)C(c1ccc(C2NCCc4c2[nH]c2ccccc42)cc1)NCC3 (stereo not given),-83.2% (active)
13,CCCCn1c(-c2cccc(OC)c2)nc2cc(OC)c(OC)cc2c1=O,107% (inactive)
14,Fc1cc(-c2ncc(-c3cc(F)c(F)c(F)c3)c(NC3CCCCCC3)n2)cc(F)c1F,99% (inactive)
15,O=C(/C=C/c1cccc(B(O)O)c1)c1cccc(B(O)O)c1,-84.9% (active)
16,Cc1ccc(NC(=O)c2cc(/C=C/C(=O)NO)cc(C(F)(F)F)c2)cc1Nc1nccc(-c2cccnc2)n1,-24.4% (active)
17,CN1CCC(CNc2ccc3ncc(-c4cccc(OC(F)(F)F)c4)n3n2)CC1,-84.8% (active)
18,CC(=O)Nc1cccc(-c2ccc3c(c2)NC(=O)/C3=C\c2ccc[nH]2)c1,21.1% (inactive)
19,CC(=O)C1CCC(C)=CC1=O (stereo not given),116% (inactive)
20,C/C(=C(/c1ccc(O)cc1)c1ccc(OCCN(C)C)cc1)c1ccc(Cl)cc1,22.2% (inactive)

# — PubChem BioAssay (NCI)
